High-throughput results as filed in PubChem.
Only some compounds are listed: those with a hit (about 6.8% of all), similar ones and a draw of the others.
Cy5 interf NS3h: Cy5 fluorescence interference, HCV helicase counter-screen. AID 720488. fluorescence interference ratio at 100 µM. hit rate 6% among 16,000. Cy5-dT15 DNA with NS3h; actives lie on both sides; signal over control mean, under 1 quenches;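 active means compound fluorescence over control fluorescence at most 0.8, a quencher, or at least a set upper limit, an enhancer; inactive means ratio between 0.8 and the set upper limit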
NS3h inh CB: hepatitis C NS3 helicase inhibition, primary screen; hit rate 1.6% among 16,000; inhibition, % at 100 µM; AID 687043; NS3h Cy5-dT15 DNA binding, fluorescence polarization;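 active means inhibition above the average over every tested compound plus 3 SD, cut at about 40% in these data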
HCV NS3h conf: confirmation of hepatitis C virus NS3 helicase inhibitors. inhibition, % at 100 µM. NS3h binding to Cy5-dT15 DNA, fluorescence polarization. hit rate 20% among 240. shares compounds with NS3h inh CB;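 active means percent inhibition of 50% or more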
SSB-DNA FP CB: E. coli SSB-DNA binding inhibition, NS3h counter-screen; E. coli SSB binding Cy5-dT15, fluorescence polarization; AID 720486; hit rate 40% among 240; shares compounds with NS3h inh CB; inhibition, % at 100 µM;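 active means inhibition of at least 50%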;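 further: displacers lower Cy5 polarization so higher inhibition means more SSB displaced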
Target sequence (P0AGE0 whole entry, looked up): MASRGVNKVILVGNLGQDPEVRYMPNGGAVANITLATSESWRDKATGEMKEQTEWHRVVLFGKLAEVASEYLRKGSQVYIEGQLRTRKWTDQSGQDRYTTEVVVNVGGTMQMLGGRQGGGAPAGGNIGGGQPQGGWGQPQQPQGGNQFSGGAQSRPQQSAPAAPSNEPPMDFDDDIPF
Cy5 SSB interf: counter-screen for HCV NS3 helicase inhibitors: fluorescence interference; AID 720487; fluorescence interference ratio at 100 µM; hit rate 8% among 240; Cy5-dT15/E. coli SSB fluorescence interference; actives lie on both sides; shares compounds with NS3h inh CB;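 active means fluorescence interference ratio at or above 1.2, signal boosting, or at or below 0.8, signal quenching; inactive means ratio between 0.8 and 1.2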;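 further: ratio of compound well signal to mean negative control signal so 1 means no effect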
Cy5 fluor confirm: confirmation counter-screen for HCV NS3 helicase inhibitors: fluorescence interference. Cy5-dT15 DNA/NS3h fluorescence interference counterscreen. AID 720489. fluorescence interference ratio at 100 µM, hits read low. shares compounds with NS3h inh CB. hit rate 44% among 240;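 active means fluorescence interference ratio at or below 0.8 quencher or at or above a set limitenhancer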;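 further: ratio of compound fluorescence to mean of negative controls so 1 means no interference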
Numbers without * were called inactive.

SMILES | Cy5 interf NS3h | NS3h inh CB | others
O=C1/C(=C/c2ccccn2)N2CCC1CC2 | 0.97 | -14
COC(=O)C(=O)/C(=C\c1ccc(-c2ccccc2[N+](=O)[O-])o1)C(=O)c1ccccc1 | 0.94 | 16
O=C1NC(=O)C(=Cc2ccccc2Cl)C(=O)N1 | 1.1 | 22
Cc1ccc(N2C(=O)NC(=O)/C(=C\C=C\c3ccccc3)C2=O)cc1 | 0.91 | 14
Cc1ccc(C)n1-c1ccc(N2CCNCC2)c([N+](=O)[O-])c1 | 0.32* | -18
Cc1ccc(-c2ccc(C=C3C(=O)NC(=S)NC3=O)o2)cc1[N+](=O)[O-] | 0.92 | 42*
O=C1NC(=S)NC(=O)C1CCCC=C(Cl)Cl | 0.98 | 29 | HCV NS3h conf=29;SSB-DNA FP CB=41;Cy5 SSB interf=0.95;Cy5 fluor confirm=0.99
Cc1cc(OCc2ccc(Cl)cc2)c2c3c(c(=O)oc2c1)CCC3 | 1.1 | 6
O=C1NC(=O)C(=Cc2ccc(-c3cc([N+](=O)[O-])ccc3O)o2)C(=O)N1 | 1.7* | 185* | HCV NS3h conf=100*;SSB-DNA FP CB=100*;Cy5 SSB interf=0.91;Cy5 fluor confirm=1.2
O=P(Oc1ccccc1)(Oc1ccccc1)C(NCc1ccccc1)c1ccccc1 (configuration not stated) | 1 | 4
O=C1NC(=S)N(c2ccc(Br)cc2)C(=O)/C1=C/c1ccc(-c2ccc(C(=O)O)cc2)o1 | 1 | 13
Cc1ccc(N2C(=O)NC(=O)/C(=C/c3ccc(-c4cccc(C(=O)O)c4)o3)C2=O)cc1 | 1.1 | 50* | HCV NS3h conf=89*;SSB-DNA FP CB=70*;Cy5 SSB interf=0.84;Cy5 fluor confirm=0.9
O=[N+]([O-])c1ccc(NCCOc2cccc3ccccc23)c2ncccc12 | 0.75* | 8
Cc1ccc(N2C(=O)CC(=O)N(C)C2=S)cc1 | 1 | -3
CC1=[N+]([O-])C(C(=O)c2ccccc2)N(O)C1(C)C (configuration not stated) | 1 | 2
COc1ccccc1C1(CCNCc2ccc(N(C)C)cc2)CCOC(C)(C)C1 (configuration not stated) | 0.99 | 6
C=CCn1c(C)c(C=C2C(=O)NC(=S)NC2=O)c2ccccc21 | 1 | 14
O=C(Cn1c[n+]([N-][N+](=O)[O-])cn1)Nc1ccc(NC(=O)Cn2c[n+]([N-][N+](=O)[O-])cn2)cc1 | 0.76* | -6
CCOc1ccc(N2C(=O)NC(=O)/C(=C\c3ccc(Sc4nc5ccccc5[nH]4)o3)C2=O)cc1 | 1 | 8
O=C1NC(=S)N(c2ccccc2)C(=O)/C1=C/c1ccc(-c2ccc(C(=O)O)c(Cl)c2)o1 | 1.1 | 68* | HCV NS3h conf=66*;SSB-DNA FP CB=95*;Cy5 SSB interf=0.84;Cy5 fluor confirm=0.93
O=c1oc2ccccc2c(O)c1C(c1cccc(F)c1)c1c(O)c2ccccc2oc1=O | 0.95 | 1
COC(=O)c1ccc(-c2ccc(C=C3C(=O)NC(=S)NC3=O)o2)cc1 | 1.1 | 18
O=[N+]([O-])c1ccc(NCCCO)c2ncccc12 | 0.93 | -14
Cc1ccc(NC(=O)c2nc[nH]c2C(=O)Nc2ccc(Br)cc2C(=O)c2ccccc2)cc1 | 1.1 | -2
Cc1ccc(-n2c(C)cc(/C=C3\C(=O)NC(=S)N(c4ccccc4)C3=O)c2C)cc1 | 0.97 | 0
SMILES | Cy5 interf NS3h | NS3h inh CB | others
Cc1cc(OCc2ccccc2)c2c3c(c(=O)oc2c1)CCC3 | 1.1 | 9
CCCCOC(=O)COc1cc(C)cc2oc(=O)c3c(c12)CCC3 | 1.1 | 54* | HCV NS3h conf=-3;SSB-DNA FP CB=8;Cy5 SSB interf=0.96;Cy5 fluor confirm=0.93
O=[N+]([O-])c1ccc(N2CCNCC2)cc1NCCc1ccccc1 | 0.78* | 10
CCN1CCC2(CC1)CC(C)c1cccc(C)c1N2 (configuration not stated) | 1.1 | -18
COc1ccccc1N1C(=O)NC(=O)/C(=C\c2ccc(O)cc2)C1=O | 0.96 | 29
O=C1NC(=O)N(c2ccccc2)C(=O)/C1=C\c1ccc(-c2ccc(C(=O)O)cc2)o1 | 0.95 | 83* | HCV NS3h conf=91*;SSB-DNA FP CB=94*;Cy5 SSB interf=0.84;Cy5 fluor confirm=0.76*
O=C1NC(=O)C(=Cc2ccc(-c3ccccc3C(=O)O)o2)C(=O)N1 | 1 | 68* | HCV NS3h conf=54*;SSB-DNA FP CB=25;Cy5 SSB interf=0.98;Cy5 fluor confirm=0.98
O=C(Nc1ccc(Cl)cc1C(=O)c1ccccc1)c1cncc(Br)c1 | 0.94 | 11
O=C(CNS(=O)(=O)c1ccccc1)Nc1ccc(Br)cc1C(=O)c1ccccc1 | 1 | 31
COc1cccc(C=C2C(=O)NC(=O)NC2=O)c1 | 0.98 | 32
O=C(Nc1ccc(Cl)cc1C(=O)c1ccccc1)c1ccc([N+](=O)[O-])cc1 | 0.95 | 10
